# Laboratory results from PubChem BioAssay (NCI).
# The panel holds about 83,000 compounds, 20% with a hit somewhere; the sample as a whole holds those more often.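 Percent growth is the endpoint: 0 to 100 indicates growth inhibition (40 means 60% inhibition), 0 means no net growth, and negative values indicate cell death.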 Unmarked numbers belong to inactive results. Active and inactive are the calls of the source.
# Tested on: CAKI-1 renal
# Assay: NCI-60 one-dose screen, 48 h (100 = growth as untreated, 0 = no growth, -100 = all killed)
# Settings: 10 µM unless noted
# Method: Growth inhibition of the CAKI-1 human tumor cell line is measured as a screen for anti-cancer activity. Cells are grown in 96 well plates and exposed to the test compound for 48 hours. Compounds are tested at a single concentration, which is 10^-5 M for most compounds. The reported endpoint is percent growth (GI% or GIPRCNT), where numbers from 0 - 100% represent growth inhibition, and numbers from -100% - 0 represent cell death. For example, a value of 40 represents 60% growth inhibition. A value of 0 means no net growth occurred over the course of the experiment. A value of -40 indicates 40% of cells at the beginning of the experiment died by the end of the experiment. A value of -100 means all cells are dead at the end of the experiment.
# NCI-60 Human Tumor Cell Lines Screen was performed using the standard one-dose NCI protocol, which is described in more detail at https://dtp.cancer.gov/discovery_development/nci-60/default.htm.
# Compounds with GIPRCNT values below 10 were considered active. Activity score was based on GIPRCNT using the following formula: […]
# Score is 0 for GIPRCNT values of 100 or above, 50 for GIPRCNT values of 0, and 100 for GIPRCNT values of -100.
row,Structure (SMILES),growth
1,CCOC(=O)c1sc(-c2ccc(OS(=O)(=O)c3ccc(C(C)(C)C)cc3)c(C=O)c2)nc1C,20.5%
2,COc1cc(C2C=C(c3cccc(NC(C)=O)c3)Nc3ncnn32)cc(OC)c1OC (stereo not given),-10.6% (active)
3,N=C(N)c1ccc(-c2ccc(-c3ccc(Cl)cc3Cl)o2)cc1,17.3%
4,COc1ccc(-c2cc(-c3ccc(Nc4nc(Nc5ccccc5)nc(Nc5ccc(Cl)cc5)n4)cc3)nc(N)n2)cc1,75.8%
5,CN(C)c1ccc2cc(-c3ccc(Cl)c(Cl)c3)c(N)nc2c1,39.5%
6,C[C@@H]1CC[C@@H]2[C@@H]1[C@H](OC(=O)c1ccc3ccccc3c1)[C@]1(C3CCCCC3)C[C@@H](OC(=O)CO)[C@@]2(C)O1,-31% (active)
7,Fc1ccc(Nc2nc(Nc3ccc(-c4nc5ccccc5[nH]4)cc3)c3cn[nH]c3n2)cc1,89.7%
8,O=C1CSC(c2ccc(O)cc2)N1c1nnc(Cn2cnnc2)o1 (stereo not given),79.4%
9,N#C/C(=C\c1ccc(Br)cc1)n1nnc2cc(Cl)c(Cl)cc21,21.9%
10,C[C@@H]1CC[C@@H]2[C@@H]1[C@H](OC(=O)/C=C/c1ccccc1)[C@]1(CCCOCCOCCOCCOC(=O)CCCC[C@@H]3SC[C@@H]4NC(=O)N[C@@H]43)C[C@@H](OC(=O)CO)[C@@]2(C)O1,91.5%
11,O=C(CC1Sc2ccccc2NC1=O)NNc1ccc(F)cc1 (stereo not given),69%
12,O=C(Nc1cccc2[nH]c(C(F)(F)F)nc12)c1cc(Cl)ccc1Cl,31.3%
13,COc1ccc(/C(C)=C(\c2ccc(Cl)cc2)c2ccc(OCCN3CCCC3)cc2)cc1F,22%
14,NC(=S)c1csc(CCNC(=O)c2ccccc2)n1,91.3%
15,Cc1nc2ccc(C(=O)NCc3cc(C(=O)O)c(C)o3)cc2nc1C,86.2%
16,CCC(O)(C(c1ccccc1)c1ccccn1)C(c1ccccc1)c1ccccn1 (stereo not given),90.3%
17,C=C1C(=O)O[C@H]2[C@H]1CC/C(COC(=O)/C=C/C(=O)NCc1ccc(Cn3c(=O)sn(-c4ccccc4)c3=O)cc1)=C\CC[C@@]1(C)O[C@@H]21,35.5%
18,O=C(/C=C/C12c3ccccc3C(c3ccccc31)C1C(=O)NC(=O)C12)c1ccc(Cl)cc1 (stereo not given),33.6%
19,O=C1CCC(N2C(=O)c3cccc(NCCCC4CCN(CCNC(=O)c5cc6c(o5)C(=O)c5ccccc5C6=O)CC4)c3C2=O)C(=O)N1 (stereo not given),-26.4% (active)
20,Nc1c(-c2nc3ccccc3c(=O)[nH]2)nnn1-c1ccc(Cl)cc1,70.2%

row,Structure (SMILES),growth
1,O=C(C[C@@]1(O)C(=O)Nc2c(Cl)ccc(Cl)c21)c1ccc(C2CC2)cc1,34.4%
2,COC(=O)c1ccc(CSc2nnc(-c3ccncc3)o2)cc1,90.3%
3,Cc1cnc(Nc2ccc(N3CCN(C)CC3)cc2)nc1Nc1ccc(Cl)c(NS(=O)(=O)C(C)(C)C)c1,25%
4,O=C(/C=C/c1ccccc1)c1ccc2ccccc2c1,83.9%
5,COC(=O)c1ccc2oc(NC(=O)c3ccc(N4CCOCC4)c([N+](=O)[O-])c3)nc2c1,85.9%
6,O=C(Nc1ccc(N2CCCCC2)c(Cl)c1)c1ccc(Br)o1,94.8%
7,Oc1[nH]c2ccccc2c1/C=c1/cc2c(c(-c3ccc(F)cc3)n1)=Nc1ccccc1-2,14.8%
8,CCc1c(C(=O)N[C@@H]2c3cc(Cl)ccc3CC[C@@H]2O)[nH]c(C)c1C(C)=O,71.5%
9,CC(=O)Nc1nccs1,101%
10,N[C@H]1CCC[C@@H]1NCCCCN1C(=O)c2cccc3cccc(c23)C1=O,84.4%
11,Cc1ccc(-n2nnc(C3=NCCc4c3[nH]c3ccc(Cl)cc43)c2C)cc1,56.1%
12,CC(=O)c1ccc2c(c1)CCN2,111%
13,O=[N+]([O-])c1ccc2[nH]cc(-c3c4ccsc4cc4[nH]c5ccc([N+](=O)[O-])cc5c34)c2c1,26.2%
14,COc1cc(/C=C/C(=O)c2ccc(Nc3nc(Nc4ccccc4)nc(Nc4ccc(Cl)cc4)n3)cc2)cc(OC)c1OC,66.4%
15,CN1CCN(C2=C(Cl)C(=O)c3ccccc3C2=O)CC1,77%
16,CCCCCCCC/C=C/CCCCCCCC1=NCC[N+]1(CCO)CCO,52.5%
17,COc1ccc(Nc2ncc(Br)c(NCCCNC(=O)C3CCC3)n2)cc1,0.899% (active)
18,C=C1C(=O)O[C@H]2[C@H]1CC/C(COC(=O)/C=C\C(=O)NCc1ccc(Cn3c(=O)sn(CCCC)c3=O)cc1)=C\CC[C@@]1(C)O[C@@H]21,-78.8% (active)
19,C#CC[C@H](N)C(=O)O,91.1% [20 µM]
20,N[C@@H]1CCC[C@H]1NCCCCN1C(=O)c2cccc3cccc(c23)C1=O,81.3%
